Experimental data taken from PubChem BioAssay (NCI).
About 79,000 compounds went through this panel and 15% of them were active in at least one assay; those are over-represented in the sample as a whole. Values without a mark were called inactive. No stated cut-off is given here; in the data, active means growth inhibition above about 70%; inactive means the rest.

Assay: NCI Yeast Anticancer Drug Screen. Data for the sgs1 mgt1 strain (AID 161);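 further: 0% = growth of cultures given vehicle only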
Conditions: S. cerevisiae sgs1 mgt1 strain, at 50.0 µM, hits give high values
Summary of the method: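 Growth of a repair-deficient yeast mutant was monitored after compound treatment and expressed as inhibition relative to vehicle-treated cultures.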

Compound | growth inhibition [%]
CN1C(=O)C(=O)n2c(cc3ccccc32)C1=O | 7.25
CSSC(SC)SC | 13.6
CC(C)=C(CSC#N)S(=O)(=O)c1ccc(C)cc1 | 7.1
S=C(c1ccccc1Cl)N1CCOCC1 | 14.7
CCN(CC)c1ccccc1-c1ccccc1 | 1.05
CC(=O)Nc1ccc(/C=N/NC(N)=O)cc1 | 19.8
O=C1CC2C(=O)N(Cc3ccccc3)C1C=C2S(=O)(=O)c1ccccc1 (stereo not given) | 36.8
CC/C(C)=C1/CC(C)(C)N=C1C | -10
O=C1c2cccc3cc([N+](=O)[O-])cc(c23)C(=O)N1C(Cc1ccccc1)c1ccccc1 (stereo not given) | 16.4
NC(N)=Nc1nc2ccc(Cl)cc2[nH]1 | 22.8
COC(=O)CCSc1ccccc1 | 5.45
O=C(C(=O)c1cccc(C(=O)C(=O)c2ccccc2)c1)c1ccccc1 | -15.2
CCCCS(=O)(=O)Nc1cccc(C(=O)O)c1 | 20.9
CCC(CC)OC(=O)Nc1cccc2ccccc12 | -5.75
CN(C)CCCN=C(N)N | -23.9
CCC(=O)N(C)C1(C#N)CCCCC1 | 13
CONC(CC(=O)c1ccccc1)c1ccccc1 (stereo not given) | 5.75
Cn1ncc2c(N)nc(NCCO)nc21 | -4.75
O=C1NC(c2cccc3ccccc23)Nc2ccccc21 (stereo not given) | 9.2
O=C1C(Cl)(Cl)C(=O)C(Cl)(Cl)C(=O)C1(Cl)Cl | 47

Compound | growth inhibition [%]
NC1C(O)C(N)C(O)C(O)C1O (stereo not given) | 5.6
CCOc1ccc(C(C)(CC)c2cc3c(cc2OC)OCO3)cc1 (stereo not given) | -23.3
C/C(CCC(=O)O)=N\NC(=O)COc1ccc(Cl)cc1Cl | 18.6
CCCCCCCCCCCC1=c2o[nH]c2=C(c2ccccn2)C(=O)C1=O | 6.5
O=CC(NC(=O)N(CCF)N=O)C(O)C(O)C(O)CO (stereo not given) | 2.5
O=C(O)c1cc(/C=C/c2ccccc2)ccc1[N+](=O)[O-] | 7.5
NNC(=S)N/N=C(\c1nc2ccc(Cl)cc2[nH]c1=O)C(O)c1cccc([N+](=O)[O-])c1 (stereo not given) | 12
CCN(CC)c1ccc2cc(-c3nc4ccccc4[nH]3)c(=O)oc2c1 | 12.5
CN(C)C(=O)Nc1ccc2c(c1)OCO2 | -1.4
Oc1cc2c(cc1C(c1ccc(Cl)cc1)N1CCCCC1)OCO2 (stereo not given) | 1.25
c1ccc2c(c1)Cc1c-2n[nH]c1-c1[nH]nc2c1Cc1ccccc1-2 | 34.8
CCOC(=O)c1c(/N=C/c2ccc(N(C)C)cc2)sc2c1CCCC2 | 17.3
Cc1csc[n+]1C/C(=N/O)c1ccc(I)cc1 | 14.8
C(=C\C(Sc1ccccc1)c1ccccc1)/NNC1=NC(c2ccccc2)C(c2ccccc2)=NN1 (stereo not given) | -42.8
CCOc1ccccc1NC(=O)/C=C1\NC(=O)CS1 | 27.2
CN(C)CCCCCCNCCC#N | -8.4
CC(=O)OC(OC(C)=O)c1cccc2ccccc12 | -5.8
CC(C)CCCC(C)C1CCC2C(CC(=O)O)C(C3(C)CCC(O)CC3=O)CCC2(C)C1 (stereo not given) | 25.9
N#Cc1nc(Nc2ccc([N+](=O)[O-])cc2)sc1N | 31.1
O=C(O)COc1cc(Cl)cc(F)c1Cl | -9.4
